This is a sample that favours compounds with a hit; in the whole collection about 4.9% have one here.
UCHL1 block: human UCHL1 deubiquitinase inhibition; P09936; purified UCHL1, Ub-rhodamine cleavage fluorescence; inhibition, % at 20 µM; hit rate 0.2% among 47,000
USP10 inh: blocks human USP10 ubiquitin-rhodamine cleavage; Q14694; purified USP10, Ub-rhodamine fluorescence, 60 min; AID 1645856; hit rate 1.1% among 47,000; inhibition, % at 20 µM
USP8 inh: blocks human USP8 ubiquitin-rhodamine cleavage; P40818; hit rate 4.2% among 47,000; inhibition, % at 20 µM; purified USP8, Ub-rhodamine cleavage fluorescence, 30 min
Target sequence (P40818 whole entry, looked up): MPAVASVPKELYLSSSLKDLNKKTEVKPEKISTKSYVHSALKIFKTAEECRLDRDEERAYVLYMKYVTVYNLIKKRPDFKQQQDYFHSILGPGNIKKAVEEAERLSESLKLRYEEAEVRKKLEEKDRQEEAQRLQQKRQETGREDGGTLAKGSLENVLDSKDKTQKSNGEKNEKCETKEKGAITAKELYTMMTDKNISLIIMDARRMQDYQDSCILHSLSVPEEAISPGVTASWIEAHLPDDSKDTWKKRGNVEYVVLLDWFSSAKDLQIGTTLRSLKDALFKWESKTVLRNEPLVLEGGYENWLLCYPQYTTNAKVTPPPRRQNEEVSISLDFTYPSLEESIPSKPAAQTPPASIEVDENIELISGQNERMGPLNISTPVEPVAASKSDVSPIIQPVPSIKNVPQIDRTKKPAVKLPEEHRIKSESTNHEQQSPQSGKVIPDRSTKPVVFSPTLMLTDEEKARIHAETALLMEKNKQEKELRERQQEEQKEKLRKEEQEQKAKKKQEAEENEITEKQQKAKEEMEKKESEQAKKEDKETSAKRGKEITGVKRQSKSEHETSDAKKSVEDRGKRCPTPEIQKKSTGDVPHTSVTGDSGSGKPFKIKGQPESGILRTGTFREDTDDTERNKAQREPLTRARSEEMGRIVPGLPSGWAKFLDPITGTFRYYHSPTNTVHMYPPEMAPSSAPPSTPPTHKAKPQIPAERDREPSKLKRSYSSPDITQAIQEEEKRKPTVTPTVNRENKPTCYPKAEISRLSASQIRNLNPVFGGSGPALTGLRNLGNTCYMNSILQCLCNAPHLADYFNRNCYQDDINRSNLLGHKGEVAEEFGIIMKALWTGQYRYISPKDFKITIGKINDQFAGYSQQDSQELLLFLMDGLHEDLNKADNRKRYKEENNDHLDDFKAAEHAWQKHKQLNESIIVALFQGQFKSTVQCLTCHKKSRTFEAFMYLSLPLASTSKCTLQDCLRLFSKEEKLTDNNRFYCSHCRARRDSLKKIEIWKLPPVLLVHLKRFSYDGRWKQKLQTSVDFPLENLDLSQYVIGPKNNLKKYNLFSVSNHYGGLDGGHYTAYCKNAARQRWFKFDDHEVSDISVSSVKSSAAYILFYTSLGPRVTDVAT
OTUD3 block: human OTUD3 deubiquitinase inhibition; Q5T2D3; purified OTUD3, Ub-rhodamine fluorescence, 2 h; inhibition, % at 25 µM; hit rate 0.7% among 47,000
USP7 inh: blocks human USP7 ubiquitin-rhodamine cleavage. inhibition, % at 20 µM. Q93009. hit rate 0.3% among 47,000. purified USP7, Ub-rhodamine cleavage fluorescence. AID 1645854
Active calls of the source: *. No stated cut-off is given here; in the data, active means inhibition above about 30%; inactive means the rest.

SMILES	UCHL1 block	USP10 inh	USP8 inh	OTUD3 block	USP7 inh
Cc1ccc(Cl)cc1NC(=O)CSc1ncnc2c1oc1ccccc12	0	2	4	1	3
Cc1nc(SCC(=O)Nc2cc(Cl)ccc2C)c2oc3ccccc3c2n1	3	3	32*	17	12
COc1cccc(NC(=O)[C@H](C)NC(=O)c2cc3c(OC)c(OC)ccc3[nH]2)c1	7	3	81*	-6	6
Cn1ccc2cc(CCC(=O)NCc3ccc(N4CCOCC4)cc3)ccc21	1	-2	0	-13	3
COc1ccc(N2CC(C(=O)NC3(c4nc(C)no4)CCCCC3)CC2=O)cc1 (stereo unspecified)	-6	0	1	-10	-8
CC(=O)N1CCc2cc(S(=O)(=O)NC(C(=O)Nc3nc4ccc(C)cc4s3)C(C)C)ccc21 (stereo unspecified)	2	16	30*	12	7
O=C(Nc1ccc2n[nH]nc2c1)c1ccc(Cl)c(Cl)c1	0	8	0	40*	2
COCCn1ccc2nc(C)c(C(=O)NCc3ccc(C)cc3)cc2c1=O	0	-2	-6	-1	3
Cc1ccccc1S(=O)(=O)c1c(C(=O)N2CCCCC2)cnc2ccc(F)cc12	1	-4	-28	3	-12
CCN(CC)C(=O)[C@@]1(c2ccccc2OC)C[C@H]1COc1ccc(S(C)(=O)=O)cc1	-3	-4	-3	-3	-26
COc1ccc2[nH]c(C(=O)N(Cc3ccccn3)Cc3ccccn3)cc2c1	2	-6	81*	-3	0
O=C(Nc1nc2c(s1)CN(C(=O)c1cc(-c3ccco3)on1)CC2)C1CCCO1 (stereo unspecified)	21	-2	59*	9	-35
O=C(Nc1cccc(F)c1)c1cccc(-n2cnnn2)c1	4	5	-23	3	2
c1cncc(-c2nc(-c3ccc4c(c3)ncn4CCN3CCCCC3)no2)c1	0	-1	-3	-6	0
O=C(CCCn1c(=O)[nH]c2cc(Cl)ccc2c1=O)N1CCc2ccccc2C1	1	4	69*	13	-11
CCOC(=O)c1ccc(Oc2sccc2[N+](=O)[O-])cc1	0	4	-126	13	85*
CCc1nc(SCc2nc(N)nc(Nc3ccccc3)n2)n[nH]1	2	2	76*	0	-2
Cc1ccsc1C1CCCCCN1S(=O)(=O)c1ccccc1F (stereo unspecified)	3	7	32*	-4	6
O=C(CSc1ccc2nnc(-c3ccncc3)n2n1)NCc1ccc2c(c1)OCO2	1	-1	4	-2	-1
Cc1ccccc1CNC(=O)c1c(O)c2cnn(Cc3ccccc3)c2[nH]c1=O	-4	1	20	-18	0
CCS(=O)(=O)N1Cc2ccccc2CC1C(=O)Nc1nc(-c2ccccc2)c(C)s1 (stereo unspecified)	4	0	46*	-24	6
Cc1ccc(C(=O)c2cn(CC(=O)Nc3ccc4c(c3)OCO4)c3ccccc3c2=O)cc1	7	57*	90*	22	33*
O=C(Nc1nc2c(s1)CN(C(=O)c1cnn(-c3ccccc3)n1)CC2)C1CCCO1 (stereo unspecified)	3	-3	-187	3	6
O=C(CSc1nnc(-c2ccncc2)n1Cc1ccccc1)NC(=O)c1ccccc1	-6	-3	15	-13	-8
O=C(Nc1ccc2c(c1)OCO2)c1ccc2nc(C(F)(F)F)sc2c1	-2	0	55*	3	3
SMILES	UCHL1 block	USP10 inh	USP8 inh	OTUD3 block	USP7 inh
Cc1cc(CSc2ncccc2C(=O)Nc2ccnn2Cc2ccccn2)no1	-3	-3	-56	-6	-1
O=C(CSc1nc2c(cnn2-c2ccccc2)c(=O)[nH]1)Nc1ccc(Cl)cc1F	1	9	80*	8	-32
Cc1noc(-c2ccccc2NC(=O)c2ccc(Cl)c(Cl)c2)n1	2	6	10	10	4
O=C(O)C1CCN(c2ccc([N+](=O)[O-])cc2)CC1	-4	-4	-17	-6	0
O=C(COc1nsnc1N1CCOCC1)Nc1ccc(F)c(F)c1	2	1	-22	2	-4
O=C(CCCC(=O)c1ccccc1)Nc1ccc(O)cc1	0	0	35*	8	2
COc1ccc(O)c(C(=O)OCc2cc(=O)oc3ccc4ccccc4c23)c1	1	-4	37*	-32	2
O=C(CCn1c(=S)oc2ccccc21)Nc1ccc(O)c(-c2nc3ccccc3o2)c1	-1	-1	33*	-14	0
CCCCCCCCCCCC(O)CC(=O)N[C@@H](CC(C)C)C(=O)N[C@H](CCC(=O)O)C(=O)N[C@H]1C(=O)N[C@H]([C@@H](C)CC)C(=O)NC(CC(C)C)C(=O)N[C@H](CO)C(=O)N[C@@H](CC(C)C)C(=O)N[C@@H](CC(C)C)C(=O)N[C@H](CO)C(=O)N[C@@H](C(C)C)C(=O)O[C@@H]1C (stereo partly specified)	29	35*	35*	44*	39*
CCc1ccccc1Nc1cc(C(=O)NCc2cccnc2)c2ccccc2n1	0	-1	-16	-20	-1
O=C(Cn1c(=O)c2sccc2n(CC(=O)OCc2ccccc2)c1=O)NCc1ccccc1Cl	5	19	21	6	11
O=C(Cc1ccccc1C(=O)O)Nc1cccc2ccccc12	-6	-6	71*	-11	-13
O=c1ccc(-c2nc(-c3ccncc3)no2)cn1Cc1noc(-c2ccccc2)n1	-13	-7	53*	-11	3
CNc1nc(C2CCCN(C(=O)c3cc(C4CC4)on3)C2)nc2c1CCN(C)C2 (stereo unspecified)	-1	-3	36*	-37	-10
O=C(NC1CCCc2ccccc21)c1cc(Cl)ccn1 (stereo unspecified)	0	-8	21	14	3
COc1cccc(NC(=O)Nc2ccc3nc4n(c(=O)c3c2)CCCC4)c1	9	16	50*	13	13
O=S(=O)(c1ccc2c(c1)OCCO2)N1CCC(N2CCCCC2)CC1	-3	-6	2	-9	-4
COc1ccccc1NC(=O)Cn1cnc(NC(=O)c2ccccc2)n1	-8	-9	-23	-10	-7
O=C(Cn1c(=O)n(-c2ccc(F)cc2)c2ncccc21)NCc1ccccc1	2	7	37*	7	6
O=C(N1CCOCC1)N1CCn2c(nnc2C2CCCN2)C1 (stereo unspecified)	-1	-3	-199	4	2
CC1CCN(C(=O)C2CCN(c3nnc(N4CCCCC4=O)s3)CC2)CC1	1	-3	-2	8	4
CC(C)(C)c1nn(-c2ccccc2)c2[nH]c(=O)c(CNC3CC3)cc12	-1	6	82*	-5	3
Cc1nc2ccc(NC(=O)/C=C/c3cn(-c4ccccc4)nc3-c3cccnc3)cc2s1	-2	0	38*	-5	13
O=C(c1ccnn1-c1ccc2ccc(-c3cccnc3)cn12)N1CCCC1	-54	-5	-119	-138	-52
COC(=O)c1ccccc1NC(=O)Cn1c(=O)n(CCCC(=O)NCc2ccco2)c(=O)c2ccccc21	3	54*	58*	68*	11
